# KB-3-1 cytotox: kills parental KB-3-1 adenocarcinoma cells. KB-3-1 viability, CellTiter-Glo ATP luminescence, 72 h. Potency, µM (highest dose often 46.1 µM), usual class: cytotoxic. hit rate 1.4% among 400,000. AID 1347075; note: nearly all actives have a fitted effect of over 60% in size
#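 KB-3-1 parental drug-naive adenocarcinoma cells in DMEM/10% FBS, incubated 72 h at 37 C with pin-transferred compounds across a concentration series. Viability by CellTiter-Glo luminescence; concentration-response curves fitted after normalization.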
# KB-V1 cytotox: kills drug-selected multidrug resistant KB-V1 cells. KB-V1 MDR cells viability, CellTiter-Glo, 72 h. Potency, µM (doses to about 46.1 µM), most hits filed as cytotoxic. hit rate 3.4% among 400,000. AID 1347076; note: nearly all actives have a fitted effect of over 60% in size
#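 KB-V1, DMEM (no phenol red) + 10% FBS; cpd pin-transferred, titration series; 72 h, 37 degrees C; CellTiter-Glo, luminescence. Data normalized, curve-fit.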
# HT1080NT lethal: kills 2HG-producing HT-1080-NT fibrosarcoma cells; HT-1080-NT fibrosarcoma viability, CellTiter-Glo ATP luminescence, 48 h; Potency, µM (highest dose often 46.1 µM), most hits filed as cytotoxic; hit rate 1.6% among 360,000; AID 686970;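 note: NT is the 2HG producing partner of a matched IDH1 knockdown line; nearly all actives have a fitted effect of over 55% in size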
#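 Viability of the 2HG-overproducing fibrosarcoma line after 48 hours of compound exposure at 37 degrees C was determined by luminescence with CellTiter-Glo, and concentration-effect curves were then fitted and categorized.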
# HT1080 IDH1KD tx: toxicity to HT-1080 IDH1 knockdown cells (counter line); HT-1080 IDH1 knockdown viability, ATP luminescence, 48 h; Potency, µM (highest dose often 46.1 µM), hits mostly cytotoxic; hit rate 2% among 360,000; AID 686971
#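 In this qHTS, HT-1080 cells depleted of IDH1 are exposed for 48 h at 37 °C to compound titrations. Toxicity is scored from CellTiter-Glo luminescence, with DMSO as full viability and medium alone as none.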
# ATXN2 expr inh: inhibitors of ATXN2 expression; HEK-293 ATXN2-luciferase reporter, luminescence, 24 h; Potency, µM (highest dose often 57 µM), hits mostly inhibitors; hit rate 0.72% among 360,000; note: nearly all actives have a fitted effect of over 55% in size
#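 ATXN2-luciferase reporter cells (luciferase flanked by upstream and downstream ATXN2 gene portions) were treated 24 h at 37 °C with compounds at up to 57 uM. SteadyGlo luminescence gave expression; GF-AFC fluorescence gave viability.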
# S2 tox: viability counter-screen for ATXN expression inhibitors. S2 cells (HEK-293 line with an ATXN2-luciferase reporter) viability, CellTiter-Fluor protease fluorescence, 24 h. Potency, µM (top dose mostly 56.7 µM), most hits filed as cytotoxic. hit rate 0.49% among 400,000. AID 651635; note: nearly all actives have a fitted effect of over 40% in size
# Hits are given with their value; – = inactive; ? = inconclusive; · = no result shown; [ ] = dose if it differs, or a comment. This is a sample that favours compounds with a hit; in the whole collection about 6.2% have one here. Calls come from the whole dose curve; as a rule, active = well fitted curve in the direction sought with a large enough effect; inconclusive = small, poorly fitted or top-dose-only effect, or another doubt; inactive = no such curve, though single readings can be large; an effect the other way counts as inactive or inconclusive.
SMILES,KB-3-1 cytotox,KB-V1 cytotox,HT1080NT lethal,HT1080 IDH1KD tx,ATXN2 expr inh,S2 tox
C[C@@H]1CCC(=O)N(C[C@@H](C)CSc2ccc(Br)cc2)CC1,–,?,–,–,–,?
CSc1cccc(NC(=O)C2CCCN(c3ncnc4c3nc3n4CCCCC3)C2)c1 (stereo not drawn),?,15µM,–,–,?,–
COc1ccc(Cl)cc1NC(=O)N(C)CCc1c(C)nn(C)c1C,–,–,·,·,–,–
CCn1c(Nc2ccccc2Cl)nc2ccccc21,–,–,–,–,–[11.3 µM],–
O=S1(=O)C=C(SCc2ccc(F)cc2)Nc2ccccc21,–,–,–,–,–[11.3 µM],–
COc1ccc(NS(=O)(=O)c2ccc(OC)c(N(C)S(=O)(=O)c3ccc(Cl)cc3)c2)cc1,–,?,14µM,?,?,?
Cc1ccc(NC(=O)c2oc3ccc4c(c3c2C)C(=O)CC(C)(C)O4)c(C)c1,–,–,·,·,–,–
Cc1csc(Sc2nc3c(c(=O)[nH]c(=O)n3C)n2Cc2ccccc2Cl)n1,–,?,–,–,–,–
CC1(C)Cc2c(sc(NC(=O)COc3cccc4ccccc34)c2C#N)C(C)(C)N1,?,–,9.2µM,14.6µM,?,?
CC/C(=C\c1ccc(N(C)C)cc1)c1ccncc1,21µM,10µM,?,?,–,–
CCNC(=O)c1c(NC(=O)c2cc(-c3cc(C)cc(C)c3O)n[nH]2)sc2c1CCCC2,–,–,–,–,?,–
Cc1ccc(-c2nnc(N3CCCCCC3)c3ccccc23)cc1,23µM,?,–,–,–,–
COc1cc(C(=O)N/N=C(\Cc2ncc[nH]2)c2ccccc2)cc(OC)c1OC,?,?,9.2µM,4.61µM,?,–
CC1(C)CCC[C@@]2(C)[C@@H]1CC[C@@]1(C)OC(=O)C[C@H]21,·,·,·,·,–,·
O=C(Nc1ccccc1N1CCCC1)c1ccc(Cl)c(S(=O)(=O)N2CCOCC2)c1,–,14.6µM,–,–,–,–
Nc1c(-c2ccc(C(F)(F)F)cc2)nc2ncccn12,–,–,–,–,·,·
COc1cccc(-n2c(SCc3ccccc3C)nc3c([nH]c4ccccc43)c2=O)c1,–,23µM,·,·,–,–
CC(C)Nc1cccnc1N1CCN(C(=O)c2cc3cc(NS(C)(=O)=O)ccc3[nH]2)CC1,·,·,·,·,–,–
Nc1ncnc2c1ncn2[C@@H]1O[C@H](COP(=O)(O)O)[C@@H](O)[C@@H]1O,·,·,·,·,·,–
O=C(NCc1cccnc1)/C(=C\c1ccc(-c2cccc(Cl)c2)o1)S(=O)(=O)c1ccccc1,?,4.1µM,–,?,25µM,·
COc1ccc(S(=O)(=O)Nc2cccc3c2O[C@H](CN(C)C)[C@@H](C)CN([C@H](C)CO)C3=O)cc1,–,–,–,–,–,–
N#Cc1ccc(S(=O)(=O)N2CCCCC2c2cc(C(=O)Nc3cccc4c3CCCC4)no2)cc1 (stereo not drawn),–,–,–,–,–,–
COc1ccc(N2CCN(C(=O)CN3C(=O)CSc4c3c(C)nn4-c3ccccc3)CC2)cc1,–,–,·,·,–,–
CN1CCN(C(=O)/C=C/c2cn(-c3ccccc3)nc2-c2ccc3c(c2)OCCO3)CC1,–,–,23µM,23µM,–,–
CC(=O)C1=NN(c2ccccc2)C(c2cccs2)N1c1ccc(N(C)C)cc1 (stereo not drawn),?,–,7.1µM,2.5µM,?,?
SMILES,KB-3-1 cytotox,KB-V1 cytotox,HT1080NT lethal,HT1080 IDH1KD tx,ATXN2 expr inh,S2 tox
CCOc1ccc(-c2nnn(CC(=O)NCc3ccccc3)n2)cc1,6.5µM,?,–,–,–,–
CC(C)n1cc(/C=N\NC(=O)c2cc3c(ccc4ccccc43)o2)c2ccccc21,–,–,–,–,–,–
CN1CCC(NC(=O)c2cc(-c3cccc(Br)c3)nc3ccccc23)CC1,?,–,21µM,21µM,?,?
CCn1c(=O)c(C(=O)Nc2nc3ccccc3[nH]2)c(O)c2ccccc21,11.6µM,1.16µM,7.31µM,10.3µM,–,–
Cc1ccc(N2C(=O)C3C4C=CC(CNC(=S)Nc5ccc(F)cc5)(O4)C3C2=O)cc1 (stereo not drawn),–,–,–,–,–,–
CCOC(=O)c1c(C(F)(F)F)cc(-c2ccc(F)cc2)nc1C,–,–,–,–,–,–
Cc1ccc(NC(=O)CCSc2nnc(-c3ccco3)o2)cc1,?,23µM,–,–,–,–
COc1ccc(C(=O)N2CCCc3ccccc32)cc1Br,–,?,–,–,–,0.22µM
CCOC(=O)c1ccc(NC(=O)c2c(NCc3cc(OC)ccc3OC)sc3c2CCC3)cc1,–,–,·,·,–,?
Cc1c(C(=O)Nc2ccc3c(c2)OCCO3)oc2ccc(Br)cc12,–,21µM,–,–,–,–
CCc1cccc2[nH]c3cc([N+](=O)[O-])ccc3c12,?,13µM,–,–,–,–
CCCC(=O)Nc1ccc2c(c1)nc(CN1CCN(C(=O)OCC)CC1)n2C,–,–,–,–,–,–
Nc1ncnc2ccccc12,·,·,·,·,–,·
CN(CC(=O)Nc1ccc(Cl)c(C(F)(F)F)c1)CC(=O)NC1CCCCC1,–,–,–,–,?,–
COC(=O)C1=CN(c2ccc(OC)cc2)C(N)=C(C#N)C1c1ccc(OC)cc1 (stereo not drawn),–,–,–,–,·,·

# Screens (PubChem BioAssay)
